What all share (assay): DAPPL (digital affinity profiling via proximity ligation, sequencing); 10 mM Tris-HCl pH 7.5, 50 mM NaCl, 1 mM DTT, 4% glycerol, room temperature, 30 min; GST-TFs on glutathione beads, 16-mer random dsDNA library, 0.1% formaldehyde crosslink after washing; high values mean tight binding
Common to all, as to conditions: protein: recombinant; tags: N-terminal GST; dsDNA, one strand shown

The target of one test is T1, FLI1 (Homo sapiens, UniProt Q01543 1-452).
T1 sequence: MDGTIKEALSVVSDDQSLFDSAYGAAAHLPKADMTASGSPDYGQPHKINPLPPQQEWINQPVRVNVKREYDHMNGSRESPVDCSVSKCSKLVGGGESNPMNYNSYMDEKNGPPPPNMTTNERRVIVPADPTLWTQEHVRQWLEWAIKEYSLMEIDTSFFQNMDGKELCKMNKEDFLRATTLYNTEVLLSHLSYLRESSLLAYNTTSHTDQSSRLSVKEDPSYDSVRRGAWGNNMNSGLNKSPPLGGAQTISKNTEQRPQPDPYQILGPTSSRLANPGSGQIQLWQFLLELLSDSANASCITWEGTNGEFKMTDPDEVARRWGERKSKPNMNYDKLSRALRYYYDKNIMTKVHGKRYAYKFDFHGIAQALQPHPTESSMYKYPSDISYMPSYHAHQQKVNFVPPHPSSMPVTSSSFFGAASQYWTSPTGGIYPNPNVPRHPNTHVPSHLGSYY
In a few lines:
(§1)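 Pools of DNA-barcoded human transcription factors, expressed in yeast as GST fusions on glutathione beads and combined with a tag-only sample, were incubated with 200 nmole of a 16-mer random double-stranded DNA library. Incubation took 30 min at room temperature in Tris/NaCl/DTT/glycerol buffer and was followed by washing, 0.1% formaldehyde crosslinking, proximity ligation (BsaI/T4 ligase, 1 h, 37 °C), PCR amplification and sequencing on an Illumina NextSeq500. Binding signal is the ratio of a hexamer's read frequency for a factor to its frequency for the tag-only sample.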

Another test has as its target T2, GABPA (Homo sapiens, UniProt Q06546 1-454).
T2 sequence: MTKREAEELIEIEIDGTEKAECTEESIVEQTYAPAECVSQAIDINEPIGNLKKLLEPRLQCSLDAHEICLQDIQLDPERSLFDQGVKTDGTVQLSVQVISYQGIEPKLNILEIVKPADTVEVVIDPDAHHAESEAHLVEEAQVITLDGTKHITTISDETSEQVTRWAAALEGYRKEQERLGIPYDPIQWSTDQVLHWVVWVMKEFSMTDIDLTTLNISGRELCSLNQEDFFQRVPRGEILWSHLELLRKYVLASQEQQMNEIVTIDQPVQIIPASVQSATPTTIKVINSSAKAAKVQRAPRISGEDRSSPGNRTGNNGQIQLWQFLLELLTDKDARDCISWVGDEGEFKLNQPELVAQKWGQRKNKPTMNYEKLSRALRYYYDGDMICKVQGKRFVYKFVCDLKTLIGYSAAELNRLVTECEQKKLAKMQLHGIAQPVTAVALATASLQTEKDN
In a few lines: as §1

Another test has as its target T3, ERG (Homo sapiens, UniProt P11308 1-479).
T3 sequence: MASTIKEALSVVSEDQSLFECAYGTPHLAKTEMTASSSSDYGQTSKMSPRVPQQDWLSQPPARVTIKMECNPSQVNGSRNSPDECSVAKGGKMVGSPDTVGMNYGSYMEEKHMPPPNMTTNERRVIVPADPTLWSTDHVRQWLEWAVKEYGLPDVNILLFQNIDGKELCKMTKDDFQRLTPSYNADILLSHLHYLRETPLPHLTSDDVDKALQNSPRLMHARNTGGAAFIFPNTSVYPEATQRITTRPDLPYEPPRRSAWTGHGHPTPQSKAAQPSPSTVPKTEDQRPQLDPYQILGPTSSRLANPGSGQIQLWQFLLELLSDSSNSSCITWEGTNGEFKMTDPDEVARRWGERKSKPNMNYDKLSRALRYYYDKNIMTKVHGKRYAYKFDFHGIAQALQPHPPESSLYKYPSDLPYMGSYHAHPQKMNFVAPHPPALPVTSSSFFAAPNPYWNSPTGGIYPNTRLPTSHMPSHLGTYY
In outline: as §1

For a further test, the target named is ELF1 (Homo sapiens, UniProt P32519 1-619). In outline:
as §1

The next test deals with T4, EHF (Homo sapiens, UniProt Q9NZC4 1-300).
T4 sequence: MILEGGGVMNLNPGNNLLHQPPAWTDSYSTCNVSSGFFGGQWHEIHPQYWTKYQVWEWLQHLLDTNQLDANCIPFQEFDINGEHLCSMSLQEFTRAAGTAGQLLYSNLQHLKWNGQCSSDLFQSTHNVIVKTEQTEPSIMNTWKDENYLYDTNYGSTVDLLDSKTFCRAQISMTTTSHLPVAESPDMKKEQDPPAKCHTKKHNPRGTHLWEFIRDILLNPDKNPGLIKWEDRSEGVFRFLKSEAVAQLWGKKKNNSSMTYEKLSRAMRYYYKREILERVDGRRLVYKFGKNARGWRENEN
In outline: as §1

Another test concerns the target SPI1 (Homo sapiens, UniProt P17947 1-270). In a few lines:
as §1

The next test concerns the target SPIB (Homo sapiens, UniProt Q01892 1-262). In a few lines:
as §1

The target of another test is T5, FEV (Homo sapiens, UniProt Q99581 1-238).
T5 sequence: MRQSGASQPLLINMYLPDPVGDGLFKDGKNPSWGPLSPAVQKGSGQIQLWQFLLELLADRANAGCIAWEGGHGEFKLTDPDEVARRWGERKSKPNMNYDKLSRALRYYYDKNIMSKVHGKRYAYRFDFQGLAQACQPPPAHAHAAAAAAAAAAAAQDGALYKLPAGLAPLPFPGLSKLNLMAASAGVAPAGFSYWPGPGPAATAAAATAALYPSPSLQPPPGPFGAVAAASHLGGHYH
In outline: as §1

The target in the next test is ETV5 (Homo sapiens, UniProt P41161 1-510). In a few lines: as §1
Sequence of ETV5 (P41161 whole entry): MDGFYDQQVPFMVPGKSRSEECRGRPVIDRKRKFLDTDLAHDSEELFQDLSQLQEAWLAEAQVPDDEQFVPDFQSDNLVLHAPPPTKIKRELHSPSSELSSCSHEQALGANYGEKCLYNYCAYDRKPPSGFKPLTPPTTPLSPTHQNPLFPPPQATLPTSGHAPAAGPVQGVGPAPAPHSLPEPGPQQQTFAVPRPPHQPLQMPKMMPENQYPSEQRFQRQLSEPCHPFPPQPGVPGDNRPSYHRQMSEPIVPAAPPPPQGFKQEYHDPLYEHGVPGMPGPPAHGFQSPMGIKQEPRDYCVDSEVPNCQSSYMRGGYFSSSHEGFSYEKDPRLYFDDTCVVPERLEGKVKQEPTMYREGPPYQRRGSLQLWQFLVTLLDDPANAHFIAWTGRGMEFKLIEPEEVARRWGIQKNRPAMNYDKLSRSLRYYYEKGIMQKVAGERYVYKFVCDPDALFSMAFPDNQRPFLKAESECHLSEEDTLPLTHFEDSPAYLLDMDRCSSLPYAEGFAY
In a further test the target is T6, SPIC (Homo sapiens, UniProt Q8N5J4 1-248).
T6 sequence: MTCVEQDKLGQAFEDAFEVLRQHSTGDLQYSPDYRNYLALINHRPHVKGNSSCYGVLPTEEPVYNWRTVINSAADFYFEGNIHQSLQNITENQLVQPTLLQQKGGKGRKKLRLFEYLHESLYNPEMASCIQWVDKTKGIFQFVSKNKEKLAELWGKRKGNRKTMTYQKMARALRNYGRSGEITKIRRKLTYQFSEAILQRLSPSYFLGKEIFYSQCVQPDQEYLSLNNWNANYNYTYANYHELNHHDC
In a few lines: as §1

A further test concerns the target ELF4 (Homo sapiens, UniProt Q99607 1-663). In outline:
as §1

A further test addresses ETV1 (Homo sapiens, UniProt P50549 1-477). In outline:
as §1

Another test has as its target T7, ERF (Homo sapiens, UniProt P50548 1-548).
T7 sequence: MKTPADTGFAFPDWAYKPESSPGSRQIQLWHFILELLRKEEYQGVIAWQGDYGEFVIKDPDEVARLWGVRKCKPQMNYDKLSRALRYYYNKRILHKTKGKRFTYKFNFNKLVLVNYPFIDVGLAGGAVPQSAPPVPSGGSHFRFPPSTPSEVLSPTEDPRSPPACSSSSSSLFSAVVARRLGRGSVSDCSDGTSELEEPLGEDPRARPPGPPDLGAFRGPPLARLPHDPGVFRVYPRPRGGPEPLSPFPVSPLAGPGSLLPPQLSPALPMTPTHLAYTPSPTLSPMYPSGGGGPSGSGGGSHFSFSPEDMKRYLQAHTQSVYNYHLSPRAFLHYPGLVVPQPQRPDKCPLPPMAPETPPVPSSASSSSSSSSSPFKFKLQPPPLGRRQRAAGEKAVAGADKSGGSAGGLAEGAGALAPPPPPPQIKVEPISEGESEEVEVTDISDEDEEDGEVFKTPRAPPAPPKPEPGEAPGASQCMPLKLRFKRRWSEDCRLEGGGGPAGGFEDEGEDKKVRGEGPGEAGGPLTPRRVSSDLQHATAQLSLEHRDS
In a few lines:
as §1

The next test addresses T8, ETV3L (Homo sapiens, UniProt Q6ZN32 1-361).
T8 sequence: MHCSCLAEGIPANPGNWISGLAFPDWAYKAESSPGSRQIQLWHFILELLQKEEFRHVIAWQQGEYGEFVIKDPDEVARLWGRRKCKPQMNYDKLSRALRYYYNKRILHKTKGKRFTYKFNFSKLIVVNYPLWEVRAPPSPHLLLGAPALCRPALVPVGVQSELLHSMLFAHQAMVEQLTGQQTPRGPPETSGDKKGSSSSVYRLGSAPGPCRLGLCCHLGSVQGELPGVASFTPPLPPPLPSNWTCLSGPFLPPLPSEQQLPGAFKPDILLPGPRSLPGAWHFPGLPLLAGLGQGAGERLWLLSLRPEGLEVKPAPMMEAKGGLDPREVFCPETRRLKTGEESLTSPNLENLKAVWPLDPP
In a few lines: as §1

A further test addresses T9, ETS2 (Homo sapiens, UniProt P15036 1-469).
T9 sequence: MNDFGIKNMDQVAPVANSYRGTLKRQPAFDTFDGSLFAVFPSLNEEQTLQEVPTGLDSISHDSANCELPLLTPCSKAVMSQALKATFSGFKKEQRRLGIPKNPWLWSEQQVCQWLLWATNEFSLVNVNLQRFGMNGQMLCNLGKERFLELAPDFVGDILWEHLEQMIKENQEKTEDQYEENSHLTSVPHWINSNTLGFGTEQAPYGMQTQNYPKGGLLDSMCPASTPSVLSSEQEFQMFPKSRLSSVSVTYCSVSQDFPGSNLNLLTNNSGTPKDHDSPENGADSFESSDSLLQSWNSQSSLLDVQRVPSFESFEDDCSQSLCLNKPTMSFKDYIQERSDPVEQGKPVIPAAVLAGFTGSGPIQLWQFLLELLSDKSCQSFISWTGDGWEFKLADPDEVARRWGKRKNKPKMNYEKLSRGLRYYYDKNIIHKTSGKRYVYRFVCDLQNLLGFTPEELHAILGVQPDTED
In a few lines:
as §1

A further test deals with T10, SPDEF (Homo sapiens, UniProt O95238 1-335).
T10 sequence: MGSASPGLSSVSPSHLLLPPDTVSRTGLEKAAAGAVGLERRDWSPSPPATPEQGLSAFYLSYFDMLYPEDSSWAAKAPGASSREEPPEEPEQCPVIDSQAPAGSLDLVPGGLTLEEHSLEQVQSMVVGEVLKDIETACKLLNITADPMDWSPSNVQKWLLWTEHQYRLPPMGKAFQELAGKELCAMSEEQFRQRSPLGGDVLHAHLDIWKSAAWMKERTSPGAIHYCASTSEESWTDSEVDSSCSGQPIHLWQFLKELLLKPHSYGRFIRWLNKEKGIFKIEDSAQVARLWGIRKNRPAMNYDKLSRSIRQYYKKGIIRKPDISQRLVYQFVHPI
In a few lines: as §1

The target of a further test is T11, ELF5 (Homo sapiens, UniProt Q9UKW6-2 1-255).
T11 sequence: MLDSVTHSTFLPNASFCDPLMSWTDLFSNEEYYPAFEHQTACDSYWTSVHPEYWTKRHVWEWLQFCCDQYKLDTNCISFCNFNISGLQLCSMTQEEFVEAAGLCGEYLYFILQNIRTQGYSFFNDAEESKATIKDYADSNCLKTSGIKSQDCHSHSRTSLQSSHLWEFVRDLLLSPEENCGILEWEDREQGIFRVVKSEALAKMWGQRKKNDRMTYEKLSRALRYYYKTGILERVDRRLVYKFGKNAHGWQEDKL
In a few lines:
as §1

For a further test, the target named is T12, ETV3 (Homo sapiens, UniProt P41162-2 1-143).
T12 sequence: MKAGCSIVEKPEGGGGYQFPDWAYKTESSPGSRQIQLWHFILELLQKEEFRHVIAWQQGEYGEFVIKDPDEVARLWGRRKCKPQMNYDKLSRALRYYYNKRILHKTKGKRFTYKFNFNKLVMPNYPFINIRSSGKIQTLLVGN
In outline: as §1

A further test addresses ETV6 (Homo sapiens, UniProt P41212 1-452). In a few lines:
as §1

Sequence of ETV6 (P41212 whole entry): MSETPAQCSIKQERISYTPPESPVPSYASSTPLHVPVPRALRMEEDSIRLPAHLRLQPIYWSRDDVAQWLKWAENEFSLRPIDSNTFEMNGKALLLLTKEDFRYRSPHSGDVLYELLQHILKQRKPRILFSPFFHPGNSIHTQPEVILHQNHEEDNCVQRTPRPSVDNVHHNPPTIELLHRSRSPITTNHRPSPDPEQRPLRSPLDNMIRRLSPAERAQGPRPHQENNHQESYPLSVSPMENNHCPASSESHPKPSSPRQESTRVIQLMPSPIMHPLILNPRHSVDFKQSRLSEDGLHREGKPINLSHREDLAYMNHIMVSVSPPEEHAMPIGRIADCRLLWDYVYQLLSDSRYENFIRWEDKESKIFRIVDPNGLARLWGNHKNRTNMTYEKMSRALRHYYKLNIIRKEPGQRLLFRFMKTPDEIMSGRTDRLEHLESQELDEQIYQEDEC
Sequence of ETV1 (P50549 whole entry): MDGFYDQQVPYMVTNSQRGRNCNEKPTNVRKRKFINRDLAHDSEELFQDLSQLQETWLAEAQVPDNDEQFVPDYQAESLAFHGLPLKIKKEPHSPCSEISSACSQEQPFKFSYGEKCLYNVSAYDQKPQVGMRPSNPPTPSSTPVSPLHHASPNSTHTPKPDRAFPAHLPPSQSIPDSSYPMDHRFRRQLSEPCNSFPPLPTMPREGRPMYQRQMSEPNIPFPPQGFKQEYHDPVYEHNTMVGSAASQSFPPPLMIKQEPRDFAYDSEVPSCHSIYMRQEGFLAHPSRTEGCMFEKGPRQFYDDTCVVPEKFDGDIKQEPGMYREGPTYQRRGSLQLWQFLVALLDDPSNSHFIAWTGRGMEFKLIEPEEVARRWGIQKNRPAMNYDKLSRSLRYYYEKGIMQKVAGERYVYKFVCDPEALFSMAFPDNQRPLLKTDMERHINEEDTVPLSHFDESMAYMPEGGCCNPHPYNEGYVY
Sequence of ELF4 (Q99607 whole entry): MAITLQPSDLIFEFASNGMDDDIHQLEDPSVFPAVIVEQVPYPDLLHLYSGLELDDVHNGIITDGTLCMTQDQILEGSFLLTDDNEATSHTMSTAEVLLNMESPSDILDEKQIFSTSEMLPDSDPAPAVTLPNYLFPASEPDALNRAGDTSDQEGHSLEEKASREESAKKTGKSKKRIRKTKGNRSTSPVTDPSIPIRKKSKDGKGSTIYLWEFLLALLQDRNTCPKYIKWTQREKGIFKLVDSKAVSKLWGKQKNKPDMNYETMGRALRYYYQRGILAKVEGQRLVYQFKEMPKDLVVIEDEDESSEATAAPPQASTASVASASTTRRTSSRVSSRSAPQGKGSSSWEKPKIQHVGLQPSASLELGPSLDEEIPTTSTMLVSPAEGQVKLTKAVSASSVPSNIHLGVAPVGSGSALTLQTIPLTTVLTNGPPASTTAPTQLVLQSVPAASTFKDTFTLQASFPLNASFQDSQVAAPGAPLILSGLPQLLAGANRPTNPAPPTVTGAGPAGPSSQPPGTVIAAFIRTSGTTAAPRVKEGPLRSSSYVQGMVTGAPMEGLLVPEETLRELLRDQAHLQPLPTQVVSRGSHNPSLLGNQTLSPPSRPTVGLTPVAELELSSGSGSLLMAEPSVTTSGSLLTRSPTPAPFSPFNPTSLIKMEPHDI
Sequence of SPIB (Q01892 whole entry): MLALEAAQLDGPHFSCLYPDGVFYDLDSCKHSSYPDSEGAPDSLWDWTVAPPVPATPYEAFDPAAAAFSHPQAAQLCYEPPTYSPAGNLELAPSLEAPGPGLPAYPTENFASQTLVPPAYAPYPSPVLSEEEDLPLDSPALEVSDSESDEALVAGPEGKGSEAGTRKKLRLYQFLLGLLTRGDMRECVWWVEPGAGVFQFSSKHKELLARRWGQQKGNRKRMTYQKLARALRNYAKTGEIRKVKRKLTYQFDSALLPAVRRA
Sequence of ELF1 (P32519 whole entry): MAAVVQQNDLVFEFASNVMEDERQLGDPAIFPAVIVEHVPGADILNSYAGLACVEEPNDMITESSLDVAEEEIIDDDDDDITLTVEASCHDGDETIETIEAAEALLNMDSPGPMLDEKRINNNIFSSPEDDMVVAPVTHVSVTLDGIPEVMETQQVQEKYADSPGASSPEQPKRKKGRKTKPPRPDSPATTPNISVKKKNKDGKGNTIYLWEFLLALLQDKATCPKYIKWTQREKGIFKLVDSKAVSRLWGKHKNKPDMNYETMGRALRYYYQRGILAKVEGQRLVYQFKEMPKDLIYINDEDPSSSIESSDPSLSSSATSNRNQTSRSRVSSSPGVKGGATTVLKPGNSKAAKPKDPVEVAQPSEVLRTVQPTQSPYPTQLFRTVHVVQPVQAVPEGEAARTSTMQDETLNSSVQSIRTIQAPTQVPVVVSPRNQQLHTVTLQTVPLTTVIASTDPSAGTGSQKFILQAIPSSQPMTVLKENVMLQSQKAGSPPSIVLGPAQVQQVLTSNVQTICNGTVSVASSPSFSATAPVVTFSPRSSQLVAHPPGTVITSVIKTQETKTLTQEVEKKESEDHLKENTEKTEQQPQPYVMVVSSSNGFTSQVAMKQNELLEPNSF

AAAGCG: the binding signal is 1.01 fold enrichment (6-mer frequency, TF over GST control) with FLI1; 1.03 fold enrichment (6-mer frequency, TF over GST control) with GABPA; 1.09 fold enrichment (6-mer frequency, TF over GST control) with ERG; 1.06 fold enrichment (6-mer frequency, TF over GST control) with ELF1; 1.1 fold enrichment (6-mer frequency, TF over GST control) with EHF; 1.53 fold enrichment (6-mer frequency, TF over GST control) in the test with SPI1. The binding signal with SPIB is 1.1 fold enrichment (6-mer frequency, TF over GST control); in the test with FEV, 1.06 fold enrichment (6-mer frequency, TF over GST control); in the test with ETV5 it was 1.18 fold enrichment (6-mer frequency, TF over GST control); in the test with SPIC it was 1.08 fold enrichment (6-mer frequency, TF over GST control); in the test with ELF4, 1.11 fold enrichment (6-mer frequency, TF over GST control); in the test with ETV1, 1.05 fold enrichment (6-mer frequency, TF over GST control). In addition, the binding signal with ERF is 1.13 fold enrichment (6-mer frequency, TF over GST control); with ETV3L, 1.04 fold enrichment (6-mer frequency, TF over GST control); with ETS2, 1.04 fold enrichment (6-mer frequency, TF over GST control); in the test with SPDEF, 1.03 fold enrichment (6-mer frequency, TF over GST control); in the test with ELF5, 1.07 fold enrichment (6-mer frequency, TF over GST control); with ETV3, 1.14 fold enrichment (6-mer frequency, TF over GST control). In addition, in the test with ETV6, the binding signal was 1.1 fold enrichment (6-mer frequency, TF over GST control).

The values are drawn from publication PMC7862700, “An all-to-all approach to the identification of sequence-specific readers for epigenetic DNA modifications on cytosine”.
